Data on 19 compounds can be found in PubChem BioAssay (EPA / NIEHS).

Inconclusive results are not listed. Calls of active or inactive are those of the source. Rule for the calls: active = hit-call score of the fitted dose curve at least 0.9, where 1 is the maximum; inconclusive = response in the unintended direction; inactive = score below 0.9.

For experiment [1], the target named is human Matrix Metalloproteinase-3 (MMP3), MMP3 (gene 4314) (UniProt P08254). Put plainly: NVS_ENZ_hMMP3: NovaScreen (NVS) Enzymatic Assay for human Matrix Metalloproteinase-3 (MMP3) (AID 2283185). The procedure, abridged: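 Fluorescent substrate turnover by recombinant MMP3 read after 1 h, signal loss scored against DMSO. Compounds first run in duplicate at 25 uM single dose, then actives confirmed by concentration series.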

For experiment [2], the target named is human Phosphoinositide 3-kinase alpha (PI3Ka), PIK3CA (gene 5290) (UniProt P42336). Briefly: NVS_ENZ_hPI3Ka: NovaScreen (NVS) Enzymatic Assay for human Phosphoinositide 3-kinase alpha (PI3Ka) (AID 2283196). How it is done: (§1) NVS_ENZ_hPI3Ka is a biochemical, single-readout assay that uses extracted gene-proteins in a cell-free assay. Measurements were taken 1 hour after chemical dosing in a 384-well plate.NVS_ENZ_hPI3Ka is one of one assay component(s) measured or calculated from the NVS_ENZ_hPI3Ka assay. It is designed to make measurements of enzyme activity, a form of enzyme reporter, as detected with fluorescence intensity signals by Fluorescence and electrophoretic mobility shift technology.Data from the assay component NVS_ENZ_hPI3Ka was analyzed into 1 assay endpoint. This assay endpoint, NVS_ENZ_hPI3Ka, was analyzed in the positive analysis fitting direction relative to DMSO as the negative control and baseline of activity. Using a type of enzyme reporter, loss-of-signal activity can be used to understand changes in the enzymatic activity as they relate to the gene PIK3CA. Furthermore, this assay endpoint can be referred to as a primary readout, because this assay has produced multiple assay endpoints where this one serves a enzymatic activity function. To generalize the intended target to other relatable targets, this assay endpoint is annotated to the kinase intended target family, where the subfamily is phosphoinositol kinase.
Binding assays used specific radioligands (tritiated, iodinated) with non-radioactive competitive displacement ligands in agonist or antagonist protocols (as indicated) and various reference compounds and inhibitors to titrate specific binding to receptors and transporters. Most enzyme assays (CYPs, kinases, phosphatases, proteases, HDACs) used recombinant protein and specific substrates (fluorescence mostly, some colorimetric and radioactive) and inhibitors, followed by a biochemical separation of substrate and product. All assays for the biochemical HTS were initially run in duplicate at a single concentration (10 uM for CYP450 assays and 25 uM for all others). […]

Experiment [3] deals with human Protein Phosphatase, Mg2+/Mn2+ Dependent 1A (PPM1A), PPM1A (gene 5494) (UniProt P35813). Put plainly: NVS_ENZ_hPPM1A: NovaScreen (NVS) Enzymatic Assay for human Protein Phosphatase, Mg2+/Mn2+ Dependent 1A (PPM1A) (AID 2283198). The procedure, abridged: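 Primary screen in duplicate at 25 uM, with actives then titrated to a maximum of 50 uM. Recombinant PPM1A dephosphorylation of fluorescent substrate measured at 1 h, with substrate and product separated by mobility shift; inhibition fitted against DMSO.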

The target of experiment [4] is human Matrix Metalloproteinase-9 (MMP9), MMP9 (gene 4318) (UniProt P14780). Briefly: NVS_ENZ_hMMP9: NovaScreen (NVS) Enzymatic Assay for human Matrix Metalloproteinase-9 (MMP9) (AID 2283190).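 Note: cell-free recombinant MMP9 protease activity read by fluorescent substrate signal; active means inhibition seen as loss of fluorescence signal versus DMSO.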 The method, boiled down: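 Cell-free recombinant MMP9 enzyme activity measured by fluorescence intensity 1 h after dosing. Primary screen in duplicate at 25 uM, actives followed in concentration series; loss of signal relative to DMSO.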

Experiment [5] has as its target human Phosphodiesterase 4A1 (PDE4A1), PDE4A (gene 5141) (UniProt P27815). Briefly: NVS_ENZ_hPDE4A1: NovaScreen (NVS) Enzymatic Assay for human Phosphodiesterase 4A1 (PDE4A1) (AID 2283191). The method, boiled down: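 Fluorescent substrate turnover by recombinant PDE4A1 read after 1 h by mobility-shift separation. Primary duplicate screen at 25 uM; hits retested in concentration series with a 50 uM maximum, relative to DMSO.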

The target of experiment [6] is human Phosphodiesterase 10 (PDE10), PDE10A (gene 10846) (UniProt Q9Y233). Put plainly: NVS_ENZ_hPDE10: NovaScreen (NVS) Enzymatic Assay for human Phosphodiesterase 10 (PDE10) (AID 2283195). As for the experimental part:
as §1, with “NVS_ENZ_hPDE10” for “NVS_ENZ_hPI3Ka”, “plate.NVS_ENZ_hPDE10” for “plate.NVS_ENZ_hPI3Ka”, “NVS_ENZ_hPDE10,” for “NVS_ENZ_hPI3Ka,”, “PDE10A.” for “PIK3CA.”, “esterase” for “kinase”, “phosphodiesterase.” for “phosphoinositol kinase.”
Binding assays used specific radioligands (tritiated, iodinated) with non-radioactive competitive displacement ligands in agonist or antagonist protocols (as indicated) and various reference compounds and inhibitors to titrate specific binding to receptors and transporters. Most enzyme assays (CYPs, kinases, phosphatases, proteases, HDACs) used recombinant protein and specific substrates (fluorescence mostly, some colorimetric and radioactive) and inhibitors, followed by a biochemical separation of substrate and product. All assays for the biochemical HTS were initially run in duplicate at a single concentration (10 uM for CYP450 assays and 25 uM for all others). Assay-chemical combinations meeting a pre-defined threshold (e.g., 30% inhibition and other criteria defined below) were then run in singleton concentration-response format with maximum concentration of 20 uM for CYPs and 50 uM for all others. Each assay was run with positive and negative controls, and concurrent controls on every plate. The follow-up (secondary) screen tested active chemical-pairs in concentration series, as well as a few additional assays not tested in the primary screen, some selected negative inactives, and several cases re-run in the concentration series for confirmatory purposes.

Experiment [7] concerns the target human Phosphodiesterase 5 (PDE5), PDE5A (gene 8654) (UniProt O76074). Briefly: NVS_ENZ_hPDE5: NovaScreen (NVS) Enzymatic Assay for human Phosphodiesterase 5 (PDE5) (AID 2283194). The method, boiled down: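 Screening began in duplicate at 25 uM, with actives taken into concentration-response. Enzyme activity of recombinant PDE5 toward its substrate was measured at 1 h by fluorescence mobility-shift detection, relative to DMSO controls.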

Experiment [8] concerns the target human Mitogen- and Stress-activated Protein Kinase-1 (Msk1), RPS6KA5 (gene 9252) (UniProt O75582). Put plainly: NVS_ENZ_hMsk1: NovaScreen (NVS) Enzymatic Assay for human Mitogen- and Stress-activated Protein Kinase-1 (Msk1) (AID 2283187). The procedure, abridged:
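Chemicals first run in duplicate at 25 uM, with actives followed up in singleton concentration series to 50 uM maximum. Enzyme activity came from substrate/product mobility-shift separation with fluorescence detection after 1 h incubation of the recombinant protein.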

For experiment [9], the target named is cAMP-dependent protein kinase catalytic subunit alpha (Homo sapiens) (UniProt P17612). Put plainly: NVS_ENZ_hPKA: NovaScreen (NVS) Enzymatic Assay for human Protein Kinase A (PKA) (AID 2283192). The procedure, abridged: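 Cell-free kinase activity read by fluorescence after mobility-shift separation of substrate and product, 1 h post-dosing. Single-concentration duplicate screen (25 uM) preceded singleton concentration series (top 50 uM); loss of signal versus DMSO.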

By AC50 is commonly meant the midpoint of the concentration-response curve, whichever way the signal moves.

Chain of human Phosphodiesterase 4A1 (PDE4A1), PDE4A (gene 5141) (P27815 whole entry, looked up): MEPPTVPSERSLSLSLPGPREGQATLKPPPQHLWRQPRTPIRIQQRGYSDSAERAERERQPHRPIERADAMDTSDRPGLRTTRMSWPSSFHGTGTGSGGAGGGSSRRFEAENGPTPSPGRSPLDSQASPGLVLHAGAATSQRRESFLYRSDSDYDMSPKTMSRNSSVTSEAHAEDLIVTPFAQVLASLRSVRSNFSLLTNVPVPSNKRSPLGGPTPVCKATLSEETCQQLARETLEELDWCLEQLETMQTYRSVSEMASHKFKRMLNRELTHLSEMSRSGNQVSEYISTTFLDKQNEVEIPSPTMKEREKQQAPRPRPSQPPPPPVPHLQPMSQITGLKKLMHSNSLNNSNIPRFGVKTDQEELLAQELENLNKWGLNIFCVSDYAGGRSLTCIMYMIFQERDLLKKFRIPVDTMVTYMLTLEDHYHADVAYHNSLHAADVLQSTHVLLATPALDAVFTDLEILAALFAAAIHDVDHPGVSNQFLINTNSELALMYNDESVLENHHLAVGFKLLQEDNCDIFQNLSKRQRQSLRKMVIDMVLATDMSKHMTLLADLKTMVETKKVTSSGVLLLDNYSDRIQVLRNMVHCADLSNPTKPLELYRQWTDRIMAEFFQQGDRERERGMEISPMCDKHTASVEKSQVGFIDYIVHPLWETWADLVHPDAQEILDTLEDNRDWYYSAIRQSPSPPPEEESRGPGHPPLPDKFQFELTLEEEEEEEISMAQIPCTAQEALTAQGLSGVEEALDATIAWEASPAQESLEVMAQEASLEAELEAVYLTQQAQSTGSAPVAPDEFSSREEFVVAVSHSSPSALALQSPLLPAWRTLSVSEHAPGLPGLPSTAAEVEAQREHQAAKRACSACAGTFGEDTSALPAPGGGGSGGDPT
Chain of human Phosphodiesterase 10 (PDE10), PDE10A (gene 10846) (Q9Y233 whole entry, looked up): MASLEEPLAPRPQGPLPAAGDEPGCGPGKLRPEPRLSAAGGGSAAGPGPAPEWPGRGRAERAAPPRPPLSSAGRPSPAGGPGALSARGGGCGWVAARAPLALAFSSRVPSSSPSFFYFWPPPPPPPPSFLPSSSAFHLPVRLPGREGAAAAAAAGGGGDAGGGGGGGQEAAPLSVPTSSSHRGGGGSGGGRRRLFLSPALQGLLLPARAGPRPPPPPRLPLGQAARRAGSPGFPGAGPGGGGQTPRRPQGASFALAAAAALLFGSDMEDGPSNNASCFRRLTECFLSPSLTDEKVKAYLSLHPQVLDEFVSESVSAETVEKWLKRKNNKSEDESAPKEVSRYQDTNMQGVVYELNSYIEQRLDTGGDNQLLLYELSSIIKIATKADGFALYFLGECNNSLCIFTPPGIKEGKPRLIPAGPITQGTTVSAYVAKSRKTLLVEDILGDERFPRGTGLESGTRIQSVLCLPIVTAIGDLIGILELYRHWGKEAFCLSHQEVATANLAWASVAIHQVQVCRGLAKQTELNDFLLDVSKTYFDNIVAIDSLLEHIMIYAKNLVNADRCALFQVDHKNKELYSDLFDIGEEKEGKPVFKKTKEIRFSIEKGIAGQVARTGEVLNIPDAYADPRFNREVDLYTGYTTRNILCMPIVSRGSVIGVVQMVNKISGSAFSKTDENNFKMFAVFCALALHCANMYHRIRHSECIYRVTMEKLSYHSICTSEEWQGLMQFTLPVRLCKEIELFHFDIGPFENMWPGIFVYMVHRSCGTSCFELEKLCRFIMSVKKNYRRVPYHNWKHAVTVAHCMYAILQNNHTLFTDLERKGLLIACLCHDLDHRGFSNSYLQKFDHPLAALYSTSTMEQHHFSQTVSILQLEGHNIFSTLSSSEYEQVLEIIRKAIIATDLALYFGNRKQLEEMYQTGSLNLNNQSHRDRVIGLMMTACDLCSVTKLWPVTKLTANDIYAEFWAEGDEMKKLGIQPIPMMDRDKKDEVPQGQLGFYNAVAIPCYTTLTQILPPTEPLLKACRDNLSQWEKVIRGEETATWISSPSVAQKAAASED
Chain of human Matrix Metalloproteinase-9 (MMP9), MMP9 (gene 4318) (P14780 whole entry, looked up): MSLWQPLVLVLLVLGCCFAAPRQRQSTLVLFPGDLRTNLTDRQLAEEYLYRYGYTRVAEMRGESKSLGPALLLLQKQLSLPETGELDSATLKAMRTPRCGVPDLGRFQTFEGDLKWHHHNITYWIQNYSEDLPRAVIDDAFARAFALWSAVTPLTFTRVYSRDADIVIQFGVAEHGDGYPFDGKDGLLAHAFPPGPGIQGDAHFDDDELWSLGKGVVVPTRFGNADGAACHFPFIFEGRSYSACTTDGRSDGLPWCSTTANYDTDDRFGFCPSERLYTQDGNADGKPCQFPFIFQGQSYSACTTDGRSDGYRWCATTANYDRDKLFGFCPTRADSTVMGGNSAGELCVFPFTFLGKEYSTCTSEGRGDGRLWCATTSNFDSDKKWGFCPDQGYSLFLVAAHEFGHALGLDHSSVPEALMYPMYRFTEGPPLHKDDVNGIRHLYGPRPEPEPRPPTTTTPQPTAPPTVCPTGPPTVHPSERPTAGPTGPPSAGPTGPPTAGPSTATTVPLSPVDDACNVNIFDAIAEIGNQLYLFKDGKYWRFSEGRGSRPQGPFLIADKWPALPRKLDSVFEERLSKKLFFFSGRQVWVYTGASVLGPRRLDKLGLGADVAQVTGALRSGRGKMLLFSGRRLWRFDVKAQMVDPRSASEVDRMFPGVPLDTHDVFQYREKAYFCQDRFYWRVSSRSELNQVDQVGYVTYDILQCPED
Chain of human Matrix Metalloproteinase-3 (MMP3), MMP3 (gene 4314) (P08254 whole entry, looked up): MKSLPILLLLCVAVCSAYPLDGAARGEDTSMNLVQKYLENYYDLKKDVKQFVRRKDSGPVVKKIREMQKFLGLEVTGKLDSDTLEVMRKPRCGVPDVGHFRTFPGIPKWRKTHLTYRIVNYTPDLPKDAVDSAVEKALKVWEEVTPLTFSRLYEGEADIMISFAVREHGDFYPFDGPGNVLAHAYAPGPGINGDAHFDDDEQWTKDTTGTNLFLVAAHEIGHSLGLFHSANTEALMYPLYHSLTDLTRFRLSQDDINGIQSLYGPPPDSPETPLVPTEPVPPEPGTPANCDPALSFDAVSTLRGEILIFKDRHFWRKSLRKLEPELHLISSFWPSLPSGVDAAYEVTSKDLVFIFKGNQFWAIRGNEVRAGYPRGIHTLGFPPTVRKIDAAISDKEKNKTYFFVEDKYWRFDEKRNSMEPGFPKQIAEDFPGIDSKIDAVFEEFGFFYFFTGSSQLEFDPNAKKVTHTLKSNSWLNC
Chain of human Protein Phosphatase, Mg2+/Mn2+ Dependent 1A (PPM1A), PPM1A (gene 5494) (P35813 whole entry, looked up): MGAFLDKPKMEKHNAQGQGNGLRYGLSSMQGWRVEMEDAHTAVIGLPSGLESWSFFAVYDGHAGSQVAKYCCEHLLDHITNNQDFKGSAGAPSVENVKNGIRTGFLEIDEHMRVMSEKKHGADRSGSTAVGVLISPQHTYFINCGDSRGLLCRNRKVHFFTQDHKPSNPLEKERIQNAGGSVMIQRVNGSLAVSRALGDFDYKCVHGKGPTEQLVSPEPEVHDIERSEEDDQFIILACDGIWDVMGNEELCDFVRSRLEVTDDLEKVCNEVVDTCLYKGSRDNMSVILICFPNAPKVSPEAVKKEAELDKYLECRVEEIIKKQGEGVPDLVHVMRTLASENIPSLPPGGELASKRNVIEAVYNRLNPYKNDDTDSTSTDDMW
Chain of human Phosphoinositide 3-kinase alpha (PI3Ka), PIK3CA (gene 5290) (P42336 whole entry, looked up): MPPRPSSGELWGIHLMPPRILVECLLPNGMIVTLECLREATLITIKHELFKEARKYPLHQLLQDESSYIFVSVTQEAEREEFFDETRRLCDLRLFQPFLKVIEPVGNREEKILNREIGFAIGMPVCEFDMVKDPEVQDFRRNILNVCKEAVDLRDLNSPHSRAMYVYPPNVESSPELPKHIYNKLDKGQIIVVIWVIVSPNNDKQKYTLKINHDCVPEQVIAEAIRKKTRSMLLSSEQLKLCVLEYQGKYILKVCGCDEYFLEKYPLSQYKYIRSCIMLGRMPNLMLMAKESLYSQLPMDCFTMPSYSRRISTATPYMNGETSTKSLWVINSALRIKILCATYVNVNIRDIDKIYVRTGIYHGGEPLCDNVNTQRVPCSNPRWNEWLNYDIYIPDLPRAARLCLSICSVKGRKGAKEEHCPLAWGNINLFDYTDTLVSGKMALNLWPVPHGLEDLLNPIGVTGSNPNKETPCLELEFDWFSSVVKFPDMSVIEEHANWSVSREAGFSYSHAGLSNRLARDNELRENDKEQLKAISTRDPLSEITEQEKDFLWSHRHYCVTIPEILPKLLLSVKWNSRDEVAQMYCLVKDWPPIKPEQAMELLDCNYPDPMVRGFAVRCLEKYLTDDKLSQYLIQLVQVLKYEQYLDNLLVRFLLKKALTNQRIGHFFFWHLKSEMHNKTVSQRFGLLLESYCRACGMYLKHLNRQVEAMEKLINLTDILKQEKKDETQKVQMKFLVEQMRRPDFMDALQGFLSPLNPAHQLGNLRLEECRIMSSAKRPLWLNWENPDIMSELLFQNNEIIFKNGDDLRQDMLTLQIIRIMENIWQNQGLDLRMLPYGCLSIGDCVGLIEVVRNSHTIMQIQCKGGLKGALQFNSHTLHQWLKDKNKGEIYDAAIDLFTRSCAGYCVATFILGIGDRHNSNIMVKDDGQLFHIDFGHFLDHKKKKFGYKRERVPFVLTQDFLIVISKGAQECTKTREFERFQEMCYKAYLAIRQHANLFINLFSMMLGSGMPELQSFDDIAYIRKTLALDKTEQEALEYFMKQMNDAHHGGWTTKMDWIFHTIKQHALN

Take `O=C1c2c(O)cccc2Cc2cccc(O)c21`: in [1], the AC50 was 8.87 µM (active). In addition, the call in experiment [2] was inactive.

With `CCCCCCCCCCCCCCCCO`, the compound was called inactive in [3]. For the compound `C/C=C/C=C/C(=O)O`, in experiment [4], the half-maximal activity concentration (AC50) is 1.24 µM (active). Also, the compound was called inactive in experiment [5] and in [6]. `CCCCCCCCCCCCCCOS(=O)(=O)O`: the figures for the half-maximal activity concentration (AC50) in experiment [1] and in experiment [5] were 26 µM (active) and 18.6 µM (active), respectively. On to `CCc1cc(C2=C(C(=O)O)N(c3ccccc3C(F)(F)F)S(=O)(=O)c3ccccc32)cc2c1OCO2`, for which the AC50 in experiment [1] was 25 µM (active). Further, the outcome in experiment [5], in [7] and in experiment [6] was inactive. As to `CC1(C)C(=O)NC(=O)N1CO`, in experiment [7], the result was inactive. For `COc1ccc(C(=O)Nc2nc3ccccc3c(NCc3ccccc3)c2C#N)cc1`, in [5], the concentration at half-maximal activity (AC50) is 17.7 µM (active). For the compound `O=Cc1ccccc1C=O`, the AC50 in [1] was 6.96 µM (active).

`Nc1nc(Cl)nc2c1ncn2[C@H]1C[C@H](O)[C@@H](CO)O1`: in experiment [5], the AC50 is 9.18 µM (active). As to `COc1ccc(OC(F)(F)F)cc1CN[C@H]1CCCN[C@H]1c1ccccc1`, the result in experiment [8], in experiment [5], in experiment [9], in experiment [7], in experiment [6] and in [2] was inactive. For `Nc1nc(=S)c2[nH]cnc2[nH]1`, the AC50 in experiment [4] is 39.2 µM (active). For `CC(=O)OC1CC(C)OC(C)O1` (configuration not stated), the result in experiment [3] was inactive. As to `CN(C)CCCN(C)CCCN(C)C`, the call in experiment [5] and in experiment [6] was inactive. With `O=C(Oc1ccccc1)c1cccc(C(=O)Oc2ccccc2)c1`, in [9], the result was inactive. `CC(C)NCC(O)c1ccc(O)c(O)c1` (configuration not stated): the compound was classed as inactive in experiment [5]. With `Cn1cnc2c1c(=O)[nH]c(=O)n2C`, in experiment [4], the compound was called inactive. In the case of `CC(C)(C)c1ccccc1`, the compound was called inactive in experiment [9]. Take `CC(=O)CC(c1ccccc1)c1c(O)c2ccccc2oc1=O` (configuration not stated): the compound was called inactive in experiment [9]. `O=C(O)c1[nH]n(-c2ccc(S(=O)(=O)O)cc2)c(=O)c1N=Nc1ccc(S(=O)(=O)O)cc1`: the concentration at half-maximal activity (AC50) in experiment [1] was 23.6 µM (active).
